# ± gives the standard deviation of the averaged measurements. In all, about 25,000 sequences were measured (“ln(normalized median fluorescence intensity)”: median about 10, highest 2% from about 12 on). The entries come from a sample that favours the highest values as a whole.
# Tested on: PfAP2-G AP2 domain (GST-tagged)
# Experiment: gcPBM binding intensity (ln(normalized median fluorescence intensity)); higher = stronger DNA binding
# Method in brief: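 Binding intensity values are the highest Masliner-normalised natural-log median intensity among replicate spots of either probe orientation. The binding step lasted 1 h in 1× PBS with 1% milk, 0.2 mg/ml BSA, 0.5% salmon testes DNA and 0.03% Triton X-100, using GST-tagged P. falciparum DNA-binding domains expressed in E. coli on an Agilent 4 × 180k array of primer-extended double-stranded 36-bp intergenic genomic probes plus negative controls. Alexa488 anti-GST antibody and a 488 nm scan detected bound protein.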
row,Sequence,gcPBM binding intensity (ln)
1,GTATTATCTGCTTTTTGTACACATATATTTAAAAAA [XGTACX_site7603],11.4 ± 0.95
2,TTAATGAAATATTATACACACAAAAAAATAATTTTA [CACACA_site4231],9.915 ± 0.092
3,TAATTGTACGCCAATACACACAGAATTAAAATGTAG [CACACA_site4234],11.6 ± 1.1
4,AACAGATAAAAGGGTACACACATATATACCTGTACA [CACACA_site4285],11.7 ± 0.99
5,AGTAATAATCGGCATGCATGTCAGTGGTAGTATATA [TGCATGCA_site312],10.3 ± 0.41
6,GATATATATATTCACACACACATGGAAATATATATA [CACACA_site382],9.88 ± 0.028
7,ATATACTATATTTTAACACACAAAAAAAAAAAATAT [CACACA_site1091],9.985 ± 0.035
8,TTTTTTTTTTTAATATGTACGTAAAATAAGTTTAAA [XGTACX_site6495],11.4 ± 0.95
9,TACCTAATATGTTATACACACATTAGAAGTACATAT [CACACA_site5375],11.6 ± 1.1
10,ATTTAAAAAATATATTGTACATATTTTATTATGTTT [XGTACX_site2984],11 ± 0.63
11,GATTTTAATGGGTGTACACATTTATTTATATAAAGT [CACACA_site5317],11.7 ± 0.93
12,ATATGACGTAGTGGTGTACACACATGGTACCTTTAT [CACACA_site8436],11.9 ± 1.1
13,GAACCGTGCAAATGTTGTACACTTTAAAAATATTCT [XGTACX_site4488],11.6 ± 0.84
14,CTTTATATATTTTATTGTACTTAAAAAAAAAAAAAA [XGTACX_site2134],11.4 ± 1.1
15,TACATTTATAATAATACACACATAAATTTACATTTT [CACACA_site3463],10.1 ± 0.16
16,AATAATTATAAAAAATGTACAAAAAAAAAAAAAAAA [XGTACX_site3681],10.5 ± 0.83
17,TATATAAATAAATGTGTACACACATTAAAATCAAAC [CACACA_site8733],11.6 ± 1.1
18,GGTTCATTAAAGTGTACACATAAATACCGTAACATT [CACACA_site6002],11.9 ± 1
19,TATTTGTGCCAAAAATGAAAAAGTTTGTATAAAACC [CACACA_negctrl_site1406],10.1 ± 0.17
20,TCTTACTAATTTATGGGGACTTATCACCTATTCAGT [CACACA_negctrl_site652],10.5 ± 0.23
21,TTATTAAATTTTTTTTGTACTTATATATATATATAT [XGTACX_site2443],11.2 ± 0.79
22,CATATATAACATATAACACACATACTTAGTATTACA [CACACA_site5674],10.1 ± 0.24

row,Sequence,gcPBM binding intensity (ln)
1,ATATATGTATATTTATGTACGTATTCCTGTATAGTC [XGTACX_site5763],11.5 ± 0.85
2,GAAAAAAGAAAAAAAAGTACATATATTTAATAAGAC [XGTACX_site6912],11.4 ± 0.86
3,ACTTTGCGTTAAAAGAGTACATAATATTTTTTTTTT [XGTACX_site7533],11.2 ± 0.73
4,TAATAAAACATATATACACACATTAGATATACATAT [CACACA_site6897],9.92 ± 0.057
5,TATATTTTATATTAGTGTACAAATTTCATTTTTCAT [XGTACX_site2204],11 ± 0.5
6,TATTTTTTTTTTATATGTACATAATTTCAAATAAAT [XGTACX_site7747],11.4 ± 0.83
7,GAAAATAGCTAAAATACACACAATTAAAAATTATTA [CACACA_site3506],9.84 ± 0.16
8,AAGTATAAATTAAAATGTACTTATAAAAAAAAAGAA [XGTACX_site7028],11.2 ± 0.72
9,TTTTCTAAATAAATAGTGCATTTATTATATATACAT [GTGCAC_site9766],9.97 ± 0.13
10,ATAACATACATAACAACACACAATATTTATATGTAT [CACACA_site210],9.85
11,AAGATATGTACTAATACACACACATATATATATATA [CACACA_site8249],11.2 ± 0.79
12,AATGGTTCAACGTAGTGTACGTAATAAATAATAAAT [XGTACX_site8668],11.8 ± 0.95
13,TACAAATTAATATGTACACACAAATATAAATATGTA [CACACA_site7016],11.5 ± 0.98
14,TGGAATAATACGCGTACACACATATAAATATTAATA [CACACA_site6211],11.7 ± 0.91
15,TATTTCTGATTATTTTGTACACATTATATATAATGC [XGTACX_site6990],11.2 ± 0.83
16,AAAATCTAGGTATTTATACACACTAATATAATATAC [CACACA_site8108],10.2 ± 0.28
17,TTTTTTAAATTTTGAATTATAACTACATTAAAGAAA [GTGCAC_negctrl_site279],9.8 ± 0.33
18,GCCTATATGTTTAGTTGTACTCCTAATATTATTTGT [XGTACX_site6060],11.7 ± 1.1
19,GTATATATATTTGTACGTACATATTGTTGTAAACAC [XGTACX_site8833],11.7 ± 0.71
20,TGAAATTTATAATAGTGTACAAAGAAAAAAAAAAAA [XGTACX_site4965],11 ± 0.78
21,TTTGAGATGTGGTGTACACAAAATTAGGTACACATC [CACACA_site5773],12 ± 0.85
22,TCAGAGTGAAGTTATACACACATGGTTTTTTTTTTT [CACACA_site2116],9.875 ± 0.021

row,Sequence,gcPBM binding intensity (ln)
1,TTAAATACTAAAAAGTGTACACATACATAAAAAATT [XGTACX_site6261],11.7 ± 0.92
2,GTCTGCATATGGATACGTACACATATATATTAATGT [XGTACX_site2260],11.7 ± 0.91
3,ATCAAATAATAGCAAACACACAAAAAATAAAAAAAA [CACACA_site4146],9.96 ± 0.15
4,TTATTTTCATATAGGTGTACATAAAAATATTCTTAT [XGTACX_site8861],11.6 ± 0.82
5,ACCTTTATTGTATGAACACACATAAGCTGATACATC [CACACA_site4028],10.2 ± 0.11
6,GATAAAGTAAAAATATGTACATATATATTTTAAGTT [XGTACX_site6439],11.4 ± 0.78
7,TAAAAAATAAATATATGTACGCAATAAATGTGTTAA [XGTACX_site4043],11.6 ± 1.1
8,GTTGTTATATAAAGGAGTACATAATAACACAAATAT [XGTACX_site615],11.7 ± 1.2
9,TTTTTATAAAAATGAACACACACATATATATATATA [CACACA_site9160],10.2 ± 0.49
10,TGTACAAATATGTACACACACACATATATATATATA [CACACA_site584],11.4 ± 0.91
11,ATAAATTGTTCTTTTTGTGTAAACAGAATATTAAAA [CACACA_negctrl_site1022],10.1 ± 0.21
12,TCCTTACCTATTAAAGCATGCTCGAATATATATTTT [TGCATGCA_site53],9.81 ± 0.18
13,TAAATATAAGTGTACATACACACTTTACAATCTCAT [CACACA_site3006],11.3 ± 0.72
14,AAAATTAAAAAGAACACACAAATATATCTATAATAA [CACACA_site7660],9.81 ± 0.26
15,ATTTTAAATATTTGTGGTACCCCTTTTTTGTAACAA [XGTACX_site5590],11.8 ± 1.1
16,TTCTAAAATTATATAGTGCAATTATATTAATTTTTC,9.785 ± 0.078
17,ATATATTATCAACTTACACACAGAAAAATATAATAA [CACACA_site293],9.975 ± 0.092
18,TTTAAAAATTAATTCTGTACACATTTTTATTTTATT [XGTACX_site8],11.5 ± 0.8
19,TTTCCCTTAAATTAATGTACATAAATTGAAAATACC [XGTACX_site1602],11.3 ± 0.77
20,ATTTATTTCAATAAACTTCTTTTCTTTAACAATTAC [CACACA_negctrl_site1222],9.845 ± 0.035
21,GGTCTTATTTTTAGTAGTACAAATATAATATACATA [XGTACX_site6483],11.4 ± 0.83
22,TATAAAAGGTAAGAGTGTACAAGTAAAAAATTTTTA [XGTACX_site771],11.2 ± 0.7

row,Sequence,gcPBM binding intensity (ln)
1,AAATTTAGTAAAAAATGTACGTAAAATGTAAAATAT [XGTACX_site1314],11.5 ± 0.73
2,AATTTTTATTTGTACACACATACATATATATTATAT [CACACA_site993],11.4 ± 0.83
3,TTTTTTTTTTTTTACACACACAAAATATTATCTGTA [CACACA_site5378],9.83 ± 0.42
4,CAAAAGTAAGCACGCACACACAACATGAAATAAACT [CACACA_site6223],10.29 ± 0.078
5,AGGTACTTTTTTAAAACACACATATAACATATACAC [CACACA_site6629],11.3 ± 1.1
6,TATCATATATGAAGGTGTACGATTTATTATATAAAT [XGTACX_site7010],11.4 ± 0.95
7,ATATGTATATTTTTGATGTGCTTTTATTTGGTTATT [CACACA_negctrl_site626],10.01 ± 0.035
8,TTAATATTTTGATGTGTACACATTAAAATAGTTTTA [CACACA_site5712],11.8 ± 0.89
9,TATTTTTTTAAAATAGGTACACAATCAAACATTTAT [XGTACX_site8785],11.4 ± 0.97
10,AAAAAAAAAAAAAAAACACACATATATGTATATATA [CACACA_site3276],10 ± 0.27
11,ATAACATAACATAATACACACATATAAAAAAGAAAT [CACACA_site3028],10.1 ± 0.18
12,AAAAAATACTTATAAAGTACTAATATATATAAGCAG [XGTACX_site743],10.9 ± 0.48
13,CACAAAAGTAAGCACGCACACACAACATGAAATAAA [CACACA_site7938],10.4 ± 0.18
14,TAATTTATGACACGCGCACACATATATATATAGTAA [CACACA_site4249],10.6 ± 0.42
15,ATTTTTTTTTTTTATAGTGGATCCACATTTGCCATT [CACACA_negctrl_site1284],10.3 ± 0.36
16,ATGTAAATACATATATGTACACAAATATATATATAT [XGTACX_site3537],11.6 ± 1.1
17,TATATTATGACCACCACACACCTATACACATAACAT [CACACA_site7199],11.4 ± 0.91
18,TATATATAAAGGTGTACACATATATATATATCTGTA [CACACA_site5311],11.7 ± 0.98
19,TTTGCTTCCAAAAGTCGTACAAAAAATATTAAATAT [XGTACX_site4171],11.6 ± 0.9
20,ATGTGATAGAAGTACACACACATATGTATTTATAAT [CACACA_site5075],11.7 ± 1.1
21,AATAATATATGGTGTACACAAAAGTATAAATAATTT [CACACA_site5338],11.9 ± 1
22,GTAATTTTAAAGAAAAGTACACATTTATTAATTATT [XGTACX_site4468],11.5 ± 1.2

# From the supplement of paper PMC11417369
